HNF4A DNA FP – change in binding of human HNF4 alpha to DNA; AID 1224865; activity change, % at 10 µM; HNF4a-FITC DNA binding, fluorescence polarization, 1 h; 360,000 compounds, 0.3% hits; in the data active means activity change above about 30%, passing the limit was not always enough
Myeloid diff 2 – compounds promoting myeloid differentiation; 360,000 compounds, 1% hits; calls only at 10 µM; ER-HoxA9 myeloid progenitors, lysozyme-GFP differentiation, flow cytometry;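 active means normalized GFP-positive differentiation at or above the plate's own cutoff, the solvent-only control mean plus 3 SD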;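 further: cells exposed to compound for four days before flow analysis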
Rpn11 inh – blocks the human proteasome subunit Rpn11; O00487; human 26S proteasome, Ub4-pepOG fluorescence polarization; 20S core pre-blocked with epoxomicin; inhibition, % at 20 µM; 360,000 compounds, 0.59% hits;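 active means inhibition at 20 µM, scaled to each plate's controls, above about 33%, limit read from the data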
Target sequence (O00487 whole entry, looked up): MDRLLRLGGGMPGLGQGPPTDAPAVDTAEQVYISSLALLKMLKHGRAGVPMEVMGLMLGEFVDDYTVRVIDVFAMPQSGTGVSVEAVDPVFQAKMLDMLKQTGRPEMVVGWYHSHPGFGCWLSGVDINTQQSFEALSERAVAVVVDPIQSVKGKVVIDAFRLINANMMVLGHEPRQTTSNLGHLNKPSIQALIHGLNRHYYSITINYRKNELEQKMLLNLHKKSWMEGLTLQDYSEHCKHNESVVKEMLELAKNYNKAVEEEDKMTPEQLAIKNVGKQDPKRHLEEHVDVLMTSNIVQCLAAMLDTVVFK
TPT1 inh – blocks Candida albicans tRNA 2'-phosphotransferase; recombinant caTPT1, FP RNA substrate dephosphorylation; AID 1962; inhibition, % at 5 µM; 300,000 compounds, 0.81% hits;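 active means inhibition above the mean of all tested compounds plus 3 SD, set per screening campaign, cut at about 24% in these data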;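 further: plate controls were DMSO alone for no effect and ferristatin control at 100 nM for full effect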
* = called active by the depositor; i = inactive; u = inconclusive; x = no result given; + = active, no number; ! = not active in a repeat. The list is not random: actives were taken first. Their share in the collection is about 2.1%.

SMILES | HNF4A DNA FP | Myeloid diff 2 | Rpn11 inh | TPT1 inh
CC(=O)c1c(C)[nH]c(C(=O)OCC(=O)Nc2cc(C(F)(F)F)ccc2N2CCOCC2)c1C | -1.6 | + | -2.9 | -6.4
C/C(=N/NC(=O)CN1CCN(S(=O)(=O)c2ccc(C)cc2)CC1)c1cccc(O)c1 | 4.4 | i | -0.1 | 0.5
Cc1cccc(NC(=S)N(CCCN2CCOCC2)Cc2ccccn2)c1 | 3.0 | i | -5.5 | -1.0
c1ccc(-c2ccc(OCCCn3cncn3)cc2)cc1 | -4.4 | i | -1.5 | -1.1
CCOC(=O)N1CCN(S(=O)(=O)c2cccc3ccc(C)nc23)CC1 | 5.3 | i | -4.7 | -2.3
CCCC(NC(=O)C(C)N1CCN(S(=O)(=O)c2ccccc2)CC1)c1ccccc1 (configuration not stated) | -3.0 | i | -3.2 | x
Cc1cc(C)nc(NC(=S)Nc2cccc(Cl)c2Cl)c1 | -3.0 | + | -2.4 | -1.1
CN1CCN(c2ccc(Cl)cc2NC(=O)c2cc(=O)[nH]c3ccccc23)CC1 | 0.1 | i | 3.5 | x
O=C1C=CC2(O[C@H](c3ccccc3)[C@@H](c3ccccc3)O2)[C@H](Sc2ccccc2O)C1 | -4.9 | + | 3.7 | x
O=C(CNC(=O)c1ccc2c(c1)S(=O)(=O)N=C1CCCCCN12)Nc1ccc(F)c(F)c1 | 3.0 | i | 0.3 | -3.5
N#Cc1ccc(CSc2nnc(-c3ccccc3)n2Cc2ccco2)cc1 | 4.8 | + | 6.6 | -1.1
CCO[C@@H]1OC(C(=O)N2CCOCC2)=C[C@H](C2CCCCC2)[C@H]1CCCO | -4.8 | + | 4.8 | 2.1
N#CC1=C(SCc2ccccc2Cl)NC(=O)C(C(N)=O)C1 (configuration not stated) | -2.2 | i | -6.5 | 3.8
C=CCNC(=O)CN1C(=O)CSc2ccc(S(=O)(=O)N3CCOCC3)cc21 | -2.6 | i | -8.4 | x
CCN(CC)c1ccc(/C=N/NC(=O)c2ccc3nc[nH]c3c2)c(O)c1 | 2.2 | + | -1.1 | -0.6
COc1cccc(OC)c1-c1nn2c(-c3cc(-c4ccccc4)n[nH]3)nnc2s1 | 224.7* | i | 22.1 | 14.9
CCCCN1C(=O)Cc2c1nc(N)c1c(N)nc(N(CCC)CCC)c(C#N)c21 | 5.1 | + | 8.3 | -8.2
O=c1ccc2cc3c([nH]c4ccc(Br)cc43)oc-2c1O | 86.6 | u | 45.7* | 14.2
CCC(C)(C)C1CCc2c(sc(N)c2C(N)=O)C1 (configuration not stated) | 3.1 | i | 20.5 | 14.3
CCN(CC)C(=O)CSc1nc2ccccc2c(=O)n1OC(C)C | -5.0 | + | -8.6 | -0.6
CCOC(=O)/C(C#N)=N\Nc1cc(Cl)ccc1OC | 74.9* | i | 9.5 | 7.1
N=c1c(C(=O)NC2CCCCC2)cc2c(=O)n3ccccc3nc2n1Cc1cccnc1 | 1.3 | + | 3.0 | 1.3
CC(=O)c1ccc(OCC(=O)NC2CCCN(Cc3ccccc3F)C2)cc1 (configuration not stated) | 4.5 | + | -3.8 | x
O=S(=O)(c1ccc2oc(=S)[nH]c2c1)N1CCCCC1 | -2.4 | + | -0.4 | 0.2
COc1ccc(OC)c(S(=O)(=O)NC(=O)C2(C)CCN2C(=O)Cc2ccc(Cl)cc2Cl)c1 (configuration not stated) | 3.1 | i | 0.9 | x
SMILES | HNF4A DNA FP | Myeloid diff 2 | Rpn11 inh | TPT1 inh
COc1cccc(Cn2c(NCc3cccnc3)nc3c2c(=O)n(C)c(=O)n3C)c1 | -1.0 | + | -8.9 | -0.5
CCN(C[C@H]1N[C@@](CC)(C(=O)OC)[C@H]2C(=O)N(Cc3ccccc3)C(=O)[C@@H]12)C(=O)Nc1ccc(OC)cc1 | -1.5 | + | -3.1 | x
CCOC(=O)C(C)Sc1ncc(-c2ccc(Cl)cc2)cn1 (configuration not stated) | 72.9* | i | -13.9 | -2.9
O=C(N/N=C/c1ccco1)c1ccccc1OCc1ccc(Br)cc1 | 3.2 | + | -1.8 | -1.6
Cc1c(C(=O)OC(C)C)[nH]c2c1C(=O)CCC2 | -0.6 | i | -4.0 | -1.5
CCOC(=O)c1ccc(NC(=O)NNC(=O)CCc2ccc(OC)cc2)cc1 | -1.2 | + | -5.0 | x
CCOC(=O)c1cc(-c2ccc(/C=C3/C(=O)N(c4ccc(C(=O)O)cc4)N=C3C)o2)ccc1Cl | -3.6 | + | -9.8 | -2.1
COc1ccc(-n2ccnc2SCC(=O)NO)cc1 | -1.2 | i | 2.7 | 2.1
COC(=O)c1cc(NC(=O)C2CCCN(S(=O)(=O)c3c(C)n[nH]c3C)C2)cc(C(=O)OC)c1 (configuration not stated) | x | x | x | -3.2
Clc1ccc(C(Cn2ccnc2)OCc2c(Cl)cccc2Cl)c(Cl)c1 (configuration not stated) | 1.2 | + | 7.5 | 0.4
O=C(Nc1cc2c3c(c1)CC(=O)N3CCC2)c1ccccc1Br | 2.7 | i | -6.8 | -0.5
CCN(CC)c1ccc2cc(-c3nc(-c4cc5ccccc5oc4=O)cs3)c(=O)oc2c1 | -103.8 | + | x | x
Cc1cc(C)n(-c2ccn(Cc3ccc(Cl)cc3Cl)c(=O)n2)n1 | 0.8 | + | 0.5 | -6.1
Cc1cc(C)c[n+](-c2nc3ccccc3nc2C(=C=[N-])C#N)c1 | 43.8*! | i | 15.4 | 0.9
Cc1cc(C)nc(-n2nc(C)cc2NC(=O)CN2CCc3ccccc3C2)n1 | 0.5 | + | -0.3 | 0.2
Cc1ccc(C=NNc2ccc([N+](=O)[O-])cn2)cc1 | -2.6 | i | 3.6 | x
COc1ccc(Nc2cc(Cl)nc(N)n2)cc1OC | -1.1 | i | -0.2 | -6.0
Cc1cc(=O)oc2cc(OCC(=O)NCCc3ccccc3)ccc12 | 5.2 | + | 0.4 | -4.6
CCCCCc1ccc(-c2ccc(/C=C/C(N)=O)cc2)nc1 | 2.9 | + | -3.7 | 1.5
O=C(NC(NC(=S)N1CCOCC1)C(Cl)(Cl)Cl)c1ccc(Cl)cc1 (configuration not stated) | 3.7 | + | -10.5 | 1.8
COC(=O)c1sc(NC(=S)NC(=O)c2cccc(Br)c2)nc1C | 1.3 | i | 0.3 | 2.9
O/C(=C\c1nc2ccccc2nc1/C=C(\O)c1ccccc1)c1ccccc1 | 27.5 | + | 10.8 | 9.5
CC(C)Cn1cnc2c1c(=O)[nH]c(=O)n2Cc1ccccc1 | -1.7 | i | -4.2 | -3.5
O=C(/C=C/c1cccc([N+](=O)[O-])c1)c1ccc([N+](=O)[O-])o1 | 0.3 | + | 2.8 | -0.3
Cc1ccc(NC(=O)NCc2cccn2C)cc1C | 1.9 | i | -1.7 | -3.6
CCC(Oc1ccccc1)C(=O)N1CCN(S(=O)(=O)c2ccccc2)CC1 (configuration not stated) | 5.9 | i | -4.1 | x
CCOC(=O)C1=C(CN2CCN(C(=O)c3ccco3)CC2)NC(=O)NC1c1ccc(C)cc1 (configuration not stated) | -2.3 | i | -4.7 | -2.6
CCOC(=O)C1(CCOc2ccccc2)CCN(CC=C(C)C)CC1 | 0.1 | + | 9.2 | 1.8
O=C1C(=C(O)c2ccccc2)C(=O)c2ccccc21 | -1.6 | + | 17.1 | 2.1
CCc1cccc(CC)c1NC(=O)CN1CCN(c2ccccc2)CC1 | -3.6 | i | 6.3 | 0.0
